In PubChem BioAssay AID686978 (National Center for Advancing Translational Sciences (NCATS), 2013):
About 64,000 (15%) of roughly 420,000 compounds were called active. Roughly 27% stayed inconclusive and do not appear here. The list is a sample of the results. A number with no mark means an inactive call. Calls come from the whole dose curve; as a rule, active = well fitted inhibition curve with a large enough effect; inconclusive = small, poorly fitted or top-dose-only effect; inactive = flat fitted curve, though single readings scatter.

experiment: qHTS for Inhibitors of human tyrosyl-DNA phosphodiesterase 1 (TDP1): qHTS in cells in absence of CPT; details: DT40 Tdp1-/- hTDP1 cells, no CPT, ATP luminescence, 48 h; activity change, negative = growth inhibition: at 46.2 µM (top of the series); note: nearly all actives have a fitted effect of over 55% in size
Outline: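 Chicken DT40 Tdp1-/- cells stably complemented with human TDP1 were seeded at 400 cells/well with DMSO in place of 20 nM camptothecin. After compound pinning, cells grew at least 48 hr at 37 °C; viability read by CellTiter-Glo luminescence.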
% is set by controls: 0 for no effect and ±100 for the full control effect; potency is the fitted concentration of half-maximal effect.

Compound | activity change, negative = growth inhibition [%] | Potency
C/C(=N\NC(=O)Cc1ccc(Br)cc1)c1cccnc1 | 6 | 
CCCCNS(=O)(=O)CCNCc1ccccc1OC | -5.2 | 
COC(=O)Cc1nc2ccccc2[nH]1 | -22.4 | 
CC(=O)c1ccc(NC(=O)c2cc(-c3cccs3)on2)cc1 | -22.4 | 
COCOCCn1cc(CN2CCS(=O)(=O)N(Cc3ccc(-c4ccccc4)cc3)C(CC(C)C)C2=O)nn1 (stereo not given) |  | 18.4 µM (active)
COc1cccc(N2CCN(C3CC(=O)N(c4ccc(Cl)cc4)C3=O)CC2)c1 (stereo not given) | -9.93 | 
CCC(C)Sc1nc2c(cnn2-c2ccc(F)cc2)c(=O)[nH]1 (stereo not given) | -24.8 | 
Oc1ccccc1-c1nc2ccc(Cl)cn2c1Nc1ccc2c(c1)OCCO2 |  | 23.1 µM (active)
CC1(C(=O)NCc2cccc3ccccc23)CCN1Cc1ccc(-c2ccccc2)o1 (stereo not given) |  | 13 µM (active)
Cc1ccc(C)c(N2CCN(C(=O)Cn3nc(C)c4sc5ccccc5c4c3=O)CC2)c1 |  | 23.1 µM (active)
COc1cc(NC(=O)Cn2c(=O)n(Cc3ccco3)c(=O)c3oc4ccccc4c32)cc(OC)c1 | -13.2 | 
O=C(CCSCc1cccc(F)c1)NCc1ccccc1 | -7.79 | 
CCOC(=O)N1CCC(NC(=O)C(NS(=O)(=O)c2ccc3c(c2)CCN3C(=O)CC)C(C)C)CC1 (stereo not given) | -2.64 | 
C=CCNC(=S)NNc1ncnc2sc3c(c12)CC(C)(C)OC3 |  | 5.17 µM (active)
CN1CCN(S(=O)(=O)c2cccc(C(=O)Nc3cccc(S(N)(=O)=O)c3)c2)CC1 | -0.704 | 
Cc1ccc2nc(-c3ccc(Br)cc3)cn2c1 | 2.36 | 
CCOC(CNC(=O)C1CCN(S(=O)(=O)c2ccc3nc4c(c(C(=O)O)c3c2)CC(C)CC4)CC1)OCC (stereo not given) | 20.5 | 
COC(=O)c1ccccc1NC(=O)c1ccc(COc2ccccc2Cl)o1 | -23.7 | 
COc1ccc(/C=C/c2noc(-c3ccccc3O)n2)cc1OC | -20.9 | 
O=C(c1cccnc1)N1CCN(S(=O)(=O)c2cccs2)CC1 | 15.6 | 
C=CCNc1nnc(SCC(=O)N2CCCCC2)c2ccccc12 | 4.38 | 
COc1ccccc1NC(=O)/C=C/C(N)=O |  | 2.91 µM (active)
CCOc1ccc(NC(=O)c2cc(C)nc3ccccc23)cc1 | -0.374 | 
OCCN1CCN(c2ncnc3c2ncn3[C@H]2CN(Cc3ccco3)C[C@@H](CO)O2)CC1 | -10.1 | 
CCc1cc(=O)oc2cc(C)cc(OCC(=O)N3CCC[C@@H]3C(=O)O)c12 |  | inactive
CC(C)N1C[C@@H](NCc2ccccc2O)C[C@H]1C(=O)N1CCN(c2cccc(C(F)(F)F)c2)CC1 |  | 18.4 µM (active)
N#Cc1c(-c2ccccc2)cc(-c2ccccc2)nc1SCC(=O)O | 10.7 | 
CCC(C)C(CO)NC(=O)/C=C/[C@H]1O[C@@H](n2cnc3c(NC(=O)c4ccccc4)ncnc32)[C@H](O)[C@@H]1O (stereo not given in full) | 9.97 | 
CCOc1ccc(C)cc1S(=O)(=O)NC1CCCCCC1 | 10.5 | 
CCOc1ccc(Nc2oc(/C=C/c3ccc(F)cc3)nc2C#N)cc1 | -23.4 | 
